# A selection: hits, their analogues and other compounds. The true share with any hit is near 19%.
# DT40 TDP1 no CPT – qHTS for Inhibitors of human tyrosyl-DNA phosphodiesterase 1 (TDP1): qHTS in cells in absence of CPT. DT40 Tdp1-/- hTDP1 cells, no CPT, ATP luminescence, 48 h. Potency, µM (series often up to 46.2 µM), hits mostly inhibitors. 15% of 420,000 active. AID 686978, 2013; further: nearly all actives have a fitted effect of over 55% in size
#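 Chicken DT40 Tdp1-/- cells stably complemented with human TDP1 were seeded at 400 cells/well with DMSO in place of 20 nM camptothecin. After compound pinning, cells grew at least 48 hr at 37 °C; viability read by CellTiter-Glo luminescence.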
# HT1080 IDH1KD tx – HT-1080 IDH1 knockdown cell toxicity (counter line); HT-1080 IDH1 knockdown viability, ATP luminescence, 48 h; Potency, µM (doses to about 46.1 µM), hits mostly cytotoxic; 2% of 360,000 active; AID 686971
#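 IDH1KD HT-1080 cells, 750/well, RPMI + 5% FBS; compound pinned after 2 h settling; 48 h, 37 °C; CellTiter-Glo luminescence; % activity normalised to DMSO and no-cell wells; curves fitted, classed by r2 and efficacy.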
# HT1080-NT tox – kills 2HG-producing HT-1080-NT fibrosarcoma cells | Potency, µM (titrated, usually from 46.1 µM), hits mostly cytotoxic | HT-1080-NT fibrosarcoma viability, CellTiter-Glo ATP luminescence, 48 h | 1.6% of 360,000 active;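 further: NT is the 2HG producing partner of a matched IDH1 knockdown line; nearly all actives have a fitted effect of over 55% in size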
#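 A 48-hour cytotoxicity screen used HT-1080-NT cells plated 2 hours before compound delivery. ATP-based CellTiter-Glo luminescence measured viability, normalized to DMSO and no-cell controls.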
# IL1B secr inh – blocks inflammasome-driven IL-1 beta release. THP-1 LPS/ATP IL-1B secretion, AlphaLISA, 16 h; stronger effect = lower value. AID 743279. activity change, % at 57.5 µM. 4.7% of 360,000 active; in the data active means activity change below about -50%; inconclusive means mostly about -30% to -49%
#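 THP-1 cells pretreated 1 hr with compounds (up to 57.5 uM final), then stimulated with LPS (250 ng/mL final) plus ATP (1.25 mM final); secreted IL-1B measured by AlphaLISA after 16 hr, decreased signal indicating inhibition.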
# DT40 TDP1 CPT – DT40-hTDP1 cell growth loss with CPT. chicken DT40 Tdp1-/-;hTDP1 cells + 20 nM CPT, ATP luminescence, 48 h. Potency, µM (doses to about 46.2 µM), most hits filed as inhibitors. 12% of 420,000 active; further: nearly all actives have a fitted effect of over 55% in size
#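 Chicken DT40 Tdp1-/- cells stably complemented with human TDP1 were seeded at 400 cells/well in medium containing 20 nM camptothecin, exposed to pin-transferred compounds, and grown at 37 °C for at least 48 hr. Viability was read as ATP luminescence.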
# Hits are given with their value; n = inactive; u = inconclusive; x = no result given; [ ] = another dose, or the depositor's remark. Unless noted, the call rests on the fitted dose curve; in most records, active means well fitted curve in the direction sought with a large enough effect; inconclusive means small, poorly fitted or top-dose-only effect, or another doubt; inactive means no such curve, though single readings can be large; an effect the other way counts as inactive or inconclusive.
SMILES,DT40 TDP1 no CPT,HT1080 IDH1KD tx,HT1080-NT tox,IL1B secr inh,DT40 TDP1 CPT
O=C(NCCC(c1ccccc1)c1ccccc1)c1cnc2sccn2c1=O,n,n,n,n,u
CC(C)CNC(=O)c1cccc(NC(=O)c2ccc(Cl)c([N+](=O)[O-])c2)c1,21µM,n,n,-112,21µM
Cc1ccc(Cc2c(-c3ccco3)nc3ccc(Br)cn23)cc1,u,16µM,18µM,n,u
CC(=O)Nc1ccc(SC[C@H](Cc2ccccc2)N2CC[C@@H](N)CCC2=O)cc1,0.126µM,x,x,x,n
CC(=O)N1NC(=Nc2ccccc2)SC1(C)C,16µM,n,n,-75,u
CCc1cc2c(=O)c(-c3nc4ccccc4[nH]3)coc2c(CN2CCCCC2C)c1O (configuration not stated),10µM,u,n,n,u
CC(C)(C)c1cc(C(=O)NNc2cccc(Cl)c2)n(Cc2ccccc2)n1,u,18µM,21µM,-68,u
Nc1nc(N)nc(-c2ccc(Oc3ccccc3)cc2)n1,n,n,n,n,n
Cc1cccc(S(=O)Cc2ccc(C(=O)N3CCN(C(=O)c4ccco4)CC3)o2)c1 (configuration not stated),n,n,n,n,n
O=C(OCc1c(F)cccc1Cl)c1cccc(S(=O)(=O)N2CCOCC2)c1,u,n,n,n,n
CCOCCc1nn2c(=O)cc(CSCC(=O)Nc3ccccc3)nc2s1,n,n,n,n,n
Cc1ccc(Nc2nnc(SC3CCOC3=O)s2)c(C)c1 (configuration not stated),n,n,n,n,n
COc1ccc(-c2cc3nc(C)c(CCC(=O)N4CCN(c5ccccn5)CC4)c(C)n3n2)c(OC)c1,16µM,n,n,n,u
CN1CCc2c(sc3nc(SCC(N)=O)n(-c4ccccc4)c(=O)c23)C1,n,n,n,n,n
Cc1ccc(C)c(S(=O)(=O)N2CCCCC2CCNC(=O)C(=O)NCc2ccccn2)c1 (configuration not stated),u,n,n,n,u
COc1cc(C=O)ccc1OCC(=O)Nc1cccc(S(=O)(=O)N(C)c2ccccc2)c1,12µM,n,n,n,u
COc1cccc(-c2ccc3ncnc(NCc4ccccc4)c3c2)c1,21µM,x,x,x,u
CC(C)CN1C(=O)N(c2ccc(Cl)cc2)C(C)(O)CC1(C)C (configuration not stated),u,n,n,n,u
COc1cccc(OC)c1C(=O)Nc1ccc(C(=O)c2ccncc2)cc1,u,n,n,n,13µM
CCCSc1nnc(NC(=O)Nc2ccc(C)cc2)s1,u,n,n,n,u
COc1ccc(/C=C(/NC(=O)c2ccc(Br)cc2)C(=O)Nc2cccc(C(=O)O)c2)cc1,n,n,n,n,n
COc1cc([N+](=O)[O-])cc(/C=N/NC(=O)c2cccnc2)c1O,u,n,n,n,u
CN1C(=O)N(CC(=O)Nc2cccc(S(=O)(=O)N(C)c3ccccc3)c2)C(=O)C12CCCCC2,21µM,n,n,n,u
CCc1ccc(NS(=O)(=O)c2ccc3[nH]cc(C(=O)N(C)Cc4ccco4)c(=O)c3c2)cc1,14.6µM,n,n,n,u
COc1cccc(-c2cncnc2NCc2cccnc2)c1,n,x,x,x,n
SMILES,DT40 TDP1 no CPT,HT1080 IDH1KD tx,HT1080-NT tox,IL1B secr inh,DT40 TDP1 CPT
COc1ccc(C(=O)C2CCCN(C(=O)Cn3nc(C)nc3C)C2)cc1F (configuration not stated),n,n,n,n,n
Cc1nn2c(c1-c1ccc(Cl)cc1)N=C(c1ccco1)CC2c1ccccc1 (configuration not stated),u,u,u,u,15µM
Cc1ccc2oc(-c3cccc(NC(=O)/C=C/c4cccc([N+](=O)[O-])c4)c3C)nc2c1,u,n,n,n,u
Cc1nn(Cc2c(F)c(F)c(F)c(F)c2F)c(C)c1NC(=O)c1ccc(COc2ccc(Cl)cc2Cl)o1,14.6µM,u,u,-63.2,20.6µM
O=C1OC[C@H]2CCCN2C(=O)[C@@H](CC(=O)N(CCO)Cc2ccccc2)C/C=C\CC[C@@H]1Cc1ccc(F)cc1,21µM,n,n,n,18µM
O=C(Cc1ccccc1)NNC(=O)c1ccc(NC(=O)c2ccccc2)cc1,n,u,n,n,u
CC(=O)N1c2c(cc(Br)cc2S(=O)(=O)N2CCOCC2)CC1C (configuration not stated),n,n,n,n,n
O=C(Cc1csc(-c2cccc(F)c2)n1)Nc1cccc(S(=O)(=O)NC2=NCCC2)c1,n,n,n,n,n
Cn1nc(CC(=O)NCc2ccc(F)cc2)c2ccccc2c1=O,18.4µM,n,n,n,13µM
COCc1nc2ccccc2n1Cc1cccc(C)c1,u,n,n,n,u
COc1ccc(CCNc2nc(SCc3ccccc3F)nc3ccccc23)cc1OC,3.7µM,x,x,x,3.7µM
CCOC(=O)CNC(=S)SC,n,n,n,n,n
CCOC(=O)C(C)Sc1nnc2c3ccccc3n(C)c2n1 (configuration not stated),n,n,n,n,n
O=C(O)CN1C(=O)C(=O)N(Cc2cccc(F)c2)C1=O,n,n,n,n,n
Nc1[nH]c(C(=O)c2ccccc2)c(-c2ccccc2Br)c1C(=O)NCCc1c[nH]c2ccccc12,20.6µM,u,u,u,16.4µM
CCc1cccc(CC)c1NC(=O)C1SC(=Nc2ccccc2C)C(c2nc3ccccc3s2)=C1N (configuration not stated),23µM,n,n,n,u
CCOc1ccc(C(=O)N/N=C(\c2ccccc2)c2ccccn2)cc1,2.9µM,2.3µM,u,-100,2.1µM
COc1cccc(-n2c(=O)c3c4c(sc3n(Cc3ccc(C)cc3)c2=O)CCCC4)c1,n,x,x,x,n
CC(CC(=O)Nc1cc(S(=O)(=O)N2CCOCC2)ccc1OCC(F)(F)F)c1ccccc1 (configuration not stated),n,n,n,n,n
CCOc1ccccc1CNC(=O)c1nc(-c2ccc(Cl)cc2)n2c1CCCCC2,u,x,x,x,23µM
CCOC(=O)N1CCC(NC(=O)CCC(=O)N2CC(C)Oc3ccc(Cl)cc32)CC1 (configuration not stated),u,n,n,n,n
COc1ccc(Nc2nc(-c3ccccc3)nc3ccccc23)cc1,u,u,u,-94.9,u
CCN1C(=NCc2ccc(OC)cc2)N[C@@H](c2ccccc2)C(C(=O)OC)=C1C,u,n,n,n,u
CC1=C(CC(=O)O)c2cc(F)ccc2/C1=C/c1ccc(S(C)=O)cc1 (configuration not stated),n,n,n,n,n
COc1cc(NC(=O)c2cc3c(Cl)nc4ccccc4c3s2)cc(OC)c1OC,8.2µM,n,n,n,10µM
Cc1cc(C)c2nc(N(Cc3cccnc3)C(=O)CCOc3ccccc3)sc2c1,u,x,x,x,n
COc1ccc(-n2ccc3ccccc32)cc1,n,n,n,n,n
COc1nc(NCCc2ccc(OC)c(OC)c2)nc(Nc2ccccc2)n1,u,n,n,-81.2,14.6µM
N#Cc1nccnc1S(=O)(=O)c1cccs1,1.03µM,u,20.6µM,-98.4,0.651µM

# Screening data from PubChem.
